High-throughput results as filed in PubChem.
An excerpt weighted towards active compounds, which were near 12% of everything screened.
USP17 block – inhibitors of human USP17 deubiquitinase. A8MUK1. purified USP17, Ub-rhodamine cleavage fluorescence, 3 h. inhibition, % at 50 µM. 6.5% of 47,000 active. AID 1645855
Target sequence (A8MUK1 whole entry, looked up): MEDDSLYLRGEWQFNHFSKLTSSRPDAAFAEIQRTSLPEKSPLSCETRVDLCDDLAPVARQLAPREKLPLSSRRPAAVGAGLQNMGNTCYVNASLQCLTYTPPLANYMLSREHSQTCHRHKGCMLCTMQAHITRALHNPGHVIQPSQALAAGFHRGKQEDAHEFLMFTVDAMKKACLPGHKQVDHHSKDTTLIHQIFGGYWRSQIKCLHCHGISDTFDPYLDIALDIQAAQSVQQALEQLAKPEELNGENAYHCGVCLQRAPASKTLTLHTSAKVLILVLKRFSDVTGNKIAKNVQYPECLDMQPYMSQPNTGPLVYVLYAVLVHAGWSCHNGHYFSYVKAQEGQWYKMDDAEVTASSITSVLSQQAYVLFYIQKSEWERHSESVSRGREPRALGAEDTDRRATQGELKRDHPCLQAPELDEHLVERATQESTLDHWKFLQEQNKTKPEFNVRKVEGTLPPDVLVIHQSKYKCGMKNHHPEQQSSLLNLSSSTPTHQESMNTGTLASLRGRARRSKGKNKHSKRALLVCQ
USP28 block – blocks human USP28 ubiquitin-rhodamine cleavage | Q96RU2 | purified USP28, Ub-rhodamine cleavage fluorescence, 30 min | inhibition, % at 25 µM | 3% of 47,000 active | AID 1645857
USP30 inh – human USP30 deubiquitinase inhibition | Q70CQ3 | purified USP30, Ub-rhodamine cleavage fluorescence | inhibition, % at 25 µM | 5.3% of 47,000 active | AID 1645860
OTUD3 inh – inhibitors of human OTUD3 deubiquitinase; AID 1645858; inhibition, % at 25 µM; 0.7% of 47,000 active; purified OTUD3, Ub-rhodamine fluorescence, 2 h
Numbers stand for hits; 0 = inactive. Rule as the data show it: active = inhibition above about 30%; inactive = the rest.

SMILES	USP17 block	USP28 block	USP30 inh	OTUD3 inh
CCCCNC(=O)c1cc2cccnc2n(Cc2ccccc2)c1=O	69	0	0	0
CC(C)C12CN3CC(C(C)C)(CN(C1)C3c1cccnc1)C2O (stereo not given)	0	0	0	0
COCC(O)C1OC(=O)C(O)CC2C=CC3C4OC2(/C(C)=C\C1C)C3C(O)C(COC)C4OC(=O)c1ccc[nH]1 (stereo not given)	0	0	38.1	0
CCN1CCC2(COCc3c(C)nc(-c4ccccc4)nc32)C1 (stereo not given)	0	35.6	0	0
COc1cccc2c1NC(=O)C21CCN(C(=O)Nc2cccc3ccccc23)CC1	91.9	0	0	0
Cc1cc(C)nc(-n2nc(C)c3c2NC(=O)CSC3c2cccc(O)c2)n1 (stereo not given)	0	0	0	0
COCC(C)NC(=O)c1cc2cccnc2n(Cc2ccc(F)cc2)c1=O (stereo not given)	37.8	0	30.8	0
CO/C1=C\C(C)=C\[C@@H](C)[C@@H](O)[C@H](C)C/C(C)=C/C=C/[C@H](OC)[C@@H]([C@@H](C)[C@@H](O)[C@H](C)[C@@]2(O)C[C@@H](OC(=O)/C=C/C(=O)NC3=C(O)CCC3=O)[C@H](C)[C@@H](C(C)C)O2)OC1=O	39.8	0	0	0
Cc1nn(C2CCCC2)c2c1C(c1ccc(Br)cc1)SCC(=O)N2 (stereo not given)	0	0	0	0
CC12CN3CC(c4ccccc4)(CN(C1)C3c1ccccc1)C2=O (stereo not given)	0	0	0	0
CC1CC[C@]2(NC1)O[C@H]1C[C@H]3[C@@H]4CC[C@H]5C[C@@H](O[C@@H]6O[C@H](CO)[C@H](O[C@@H]7O[C@H](CO)[C@@H](O)[C@H](O[C@@H]8OC[C@@H](O)[C@H](O)[C@H]8O)[C@H]7O[C@@H]7O[C@H](CO)[C@@H](O)[C@H](O)[C@H]7O)[C@H](O)[C@H]6O)CC[C@]5(C)[C@H]4CC[C@]3(C)[C@H]1[C@@H]2C (stereo not given in full)	62.3	0	41.4	0
O=C(NCc1ccc(F)cc1)[C@H]1CN2CCC1C[C@@H]2Cn1cc(-c2cccc(O)c2)nn1 (stereo not given in full)	0	0	0	0
COC1=C(C2=C(OC)C(=O)c3cc4c(c(O)c3C2=O)C(=O)OC(C)C4)C(=O)c2c(cc3c(c2O)C(=O)OC(C)C3)C1=O (stereo not given)	70.1	67.5	0	63.6
CC12CN3CC(c4ccccc4)(CN(C1)C3(C)C)C2=O	0	0	0	0
O=C1CSC(c2ccc(F)cc2)c2c(n(C3CCCCCC3)[nH]c2=O)N1 (stereo not given)	0	0	30	0
Cc1cc(OCC(=O)N2CCC3(O)CCCCC3C2)c2c3c(c(=O)oc2c1)CCCC3 (stereo not given)	0	0	0	0
Cc1nn(Cc2ccccc2)c(Cl)c1C(=O)NC1CCCc2ccccc21 (stereo not given)	55.6	30.6	34.8	0
O=C1CSC(c2ccc3c(c2)OCO3)c2c(-c3ccccc3)nn(-c3ccccc3)c2N1 (stereo not given)	0	0	30.3	0
O=C(Nc1nc2ccccc2s1)c1cccn(Cc2cccc(Cl)c2)c1=O	45.8	0	0	0
CN1CCc2c(C#N)c(N3CCCC3)n3cnnc3c2C1	0	0	0	0
CO[C@H](c1ccccc1)[C@@H]1NC(=O)[C@H](C)NC(=O)[C@H](C[C@@H](C)CO)N(C)C(=O)[C@H]([C@H](O)c2cn(C(C)(C)[C@@H]3CO3)c3ccccc23)NC(=O)[C@H]([C@H](C)C=C(C)C)NC(=O)[C@H](CC(C)C)N(C)C(=O)[C@H](C(C)C)NC1=O	33	0	0	0
O=C(O)c1cccc2nc3ccccc3nc12	38.8	0	0	0
O=C1CSC(c2ccc3c(c2)OCO3)c2c(n(C3CCCCCC3)[nH]c2=O)N1 (stereo not given)	0	0	33.0	0
CN1CCCC[C@@H]2N(C(=O)Cn3ccc(=O)[nH]c3=O)CCC[C@@]21C	0	0	30.8	0
Cn1nc(-c2ccco2)cc1[C@H]1CN2CC[C@H]1C[C@@H]2CNC(=O)Nc1cccc(C#N)c1	0	0	0	0
SMILES	USP17 block	USP28 block	USP30 inh	OTUD3 inh
CC(C)=CCCC1(C)C=Cc2c(O)c3c(c(CC=C(C)C)c2O1)O[C@]12C(=C[C@@H]4CC1C(C)(C)O[C@@]2(C/C=C(/C)C(=O)O)C4=O)C3=O (stereo not given in full)	82	90	37	77
Cc1ccc(-c2noc(-c3ccc(OCC(=O)N4CCN(C)CC4)cc3)n2)cc1	0	0	0	0
O=C(NCc1ccco1)c1cc2cccnc2n(Cc2ccccc2)c1=O	0	0	0	0
O=C(Nc1ccccc1)N1CCC2(CC1)C(=O)Nc1c(Oc3ccccc3)cccc12	0	0	0	0
O=C1CSC(c2ccc(Cl)cc2)c2c(n(C3CCCC3)[nH]c2=O)N1 (stereo not given)	0	0	0	0
O=C(c1cc(Cl)c(Cl)[nH]1)c1cc(Cl)cc(Cl)c1O	0	0	0	0
CC(C)n1[nH]c(=O)c2c1NC(=O)CSC2c1ccc(OCc2ccccc2)cc1 (stereo not given)	0	0	0	0
Cc1ccc(N2CC[C@@H]3[C@@H]2CCN3Cc2cccc(C#N)c2)nn1	0	0	0	0
C[C@@H]1O[C@H]2C3=C(C(=O)[C@H]4O[C@H]4[C@@H]3O)[C@@H]1[C@H]1[C@H](C)OC=C3[C@@H](O)[C@@H]4O[C@@H]4C(=O)[C@]312	0	0	0	0
O=C1C=CC(O)C2C1CC13SSC4(CC5C(=O)C=CC(O)C5N4C1=O)C(=O)N23 (stereo not given)	0	0	60.3	0
COc1c2c(c(O)c3c1C(=O)c1c(cc(O)c(C)c1O)C3=O)-c1c(cc3c(c1O)C(=O)OC3O)CC2 (stereo not given)	94.4	88.0	59.3	89.0
CO[C@H]1[C@@H](O)[C@H](C)O[C@H](O[C@H]2[C@H](Oc3cccc4c(O)c5c(=O)oc6ccc(C)c7c(=O)oc(c34)c5c67)O[C@H](C)[C@H](O)[C@@H]2O)[C@@H]1O	78	65	0	51
CC1(C)CC(n2[nH]c(=O)c3c2NC(=O)CSC3c2ccccc2)CCO1 (stereo not given)	0	0	33	0
CN1CC[C@@H]2[C@H](C1)CN2C(=O)Nc1ccc(F)cc1	0	0	0	0
NC(=O)CN1C[C@H]2C[C@@H](C1)c1cccc(=O)n1C2	0	0	0	0
Cc1ccc(C2SCC(=O)Nc3c2c(=O)[nH]n3C2CCOC(C)(C)C2)cc1 (stereo not given)	0	0	0	0
CCOc1ccc(C2SCC(=O)Nc3c2c(=O)[nH]n3C2CCCCCC2)cc1 (stereo not given)	0	0	0	0
Cc1cc(C)nc(-n2nc(C)c3c2NC(=O)CSC3c2ccc(O)cc2)n1 (stereo not given)	0	0	0	0
CC1Oc2cc3c(-c4c(O)cc(O)c5c(O)c6c(cc45)OC(C)C(C)C6=O)c(O)cc(O)c3c(O)c2C(=O)C1C (stereo not given)	81.0	89.8	34.6	83.7
C=C/C(=C/C(=O)C[C@H](C)C[C@@H](C)CC[C@H](O)[C@H](C)C(=O)CC(O)[C@H](C)[C@@H](C)OC(=O)C[C@@H](O)C1=C(C)C(=O)OC1=O)CC (stereo not given in full)	87.5	90.0	54.0	89.5
